High-throughput results deposited in PubChem BioAssay by several laboratories.
Cardio protect – protects H9c2 cardiomyocytes from peroxide injury. H2O2 injury protection, ATPLite, 2 h. protection from H2O2 cell death, % at 20 µM. hit rate 0.63% among 360,000;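 active = compounds giving at least 50% protection of heart cells from peroxide-induced death in the single-dose screen, raw or plate-pattern-corrected value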;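 also: 0% = DMSO wells with peroxide and 100% = DMSO wells without peroxide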
M18AAP inhibitor – blocks P. falciparum M18 aspartyl aminopeptidase; hit rate 1.2% among 290,000; recombinant PfM18AAP, H-Glu-NHMec fluorogenic cleavage; AID 1822; inhibition, % at 7.35 µM;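 active = inhibition above the campaign mean inhibition over all tested compounds plus 3 SD, cut at about 28% in these data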;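 also: 0% = plate median of test compound wells and 100% = 2 mM ZnCl2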
ALR H2O2 inh – human ALR oxidase inhibition via reduced H2O2; P55789; hit rate 3.8% among 290,000; inhibition, % (test concentration not listed); purified ALR, DTT oxidation, H2O2 HRP-luminol luminescence;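 active = mean replicate inhibition above about 79%, with every replicate also reaching it, limit read from the data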
Target sequence (P55789 whole entry, looked up): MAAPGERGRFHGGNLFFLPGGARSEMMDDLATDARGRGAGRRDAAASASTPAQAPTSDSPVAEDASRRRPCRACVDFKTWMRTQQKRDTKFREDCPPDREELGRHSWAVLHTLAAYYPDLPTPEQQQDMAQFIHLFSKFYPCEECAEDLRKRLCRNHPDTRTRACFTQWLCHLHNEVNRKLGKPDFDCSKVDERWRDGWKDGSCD
PfG6PD inh – PfG6PD (Plasmodium falciparum) enzyme inhibition; inhibition, % at 20 µM; PfGluPho enzyme, NADPH resazurin-diaphorase fluorescence; hit rate 0.78% among 350,000;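 active = inhibition reaching at least a set limit at 20 µM in the primary screen, cut at about 59% in these data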;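 also: 0% = DMSO wells with substrate and 100% = DMSO wells lacking glucose-6-phosphate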
PHOSPHO1 block – blocks human PHOSPHO1 phosphatase activity; Q8TCT1; recombinant PHOSPHO1, absorbance phosphatase assay; inhibition, % at 13.3 µM; hit rate 1.1% among 290,000; in the data active = inhibition above about 60%
Target sequence (Q8TCT1 whole entry, looked up): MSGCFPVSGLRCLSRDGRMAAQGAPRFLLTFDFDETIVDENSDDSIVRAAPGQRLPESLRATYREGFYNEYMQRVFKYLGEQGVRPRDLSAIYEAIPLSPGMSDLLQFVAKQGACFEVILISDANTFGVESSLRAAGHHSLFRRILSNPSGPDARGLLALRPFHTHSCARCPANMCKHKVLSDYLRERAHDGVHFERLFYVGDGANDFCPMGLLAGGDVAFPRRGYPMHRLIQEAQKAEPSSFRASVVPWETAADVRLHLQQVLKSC
* hit, by the source's call. An excerpt weighted towards active compounds, which were near 5.6% of everything screened.

`Cc1cc(C)c(C)c(S(=O)(=O)N2CCN(C(=O)CCc3nc4ccccc4c(=O)[nH]3)CC2)c1C` gave Cardio protect 70.4*, M18AAP inhibitor -7.4, ALR H2O2 inh -15.0, PfG6PD inh 1.7 and PHOSPHO1 block 14.5.
For CSCCC(NC=O)C(=O)NC(C)C(=O)O (stereo not given) the results were Cardio protect -4.4 and PfG6PD inh 2.3.
COC(=O)c1cccc(NC(=O)CSCc2ccccc2)c1 was read as Cardio protect -2.6, M18AAP inhibitor 6.8, ALR H2O2 inh -7.5 and PfG6PD inh -12.8.
Screening CCOC(=O)N1CCN(C(=O)c2ccc(Cl)c(NC(=O)c3cccs3)c2)CC1 returned Cardio protect 3.9, ALR H2O2 inh -15.5 and PfG6PD inh 11.3.
`CCCCCCCCS(=O)c1sc2nc(C)cc(C)c2c1N` (stereo not given) gave Cardio protect 0.1, M18AAP inhibitor 15.3, ALR H2O2 inh 8.2, PfG6PD inh -7.6 and PHOSPHO1 block 94.1*.
For COc1ccccc1C(=O)N/C(=C\c1ccccc1)C(=O)NCc1ccco1 the results were Cardio protect -0.2, M18AAP inhibitor 8.5, PfG6PD inh -2.2 and PHOSPHO1 block 18.8.
`COc1cccc(CN2CCC(Oc3ccc(C(=O)N4CCCCC4)cc3)CC2)c1O` gave Cardio protect -0.1, M18AAP inhibitor -4.8, ALR H2O2 inh 84.2*, PfG6PD inh -1.5 and PHOSPHO1 block 27.4.
Screening COc1ccc(CCC(=O)N2CCCC(Nc3ccccc3)C2)cc1OC (stereo not given) returned Cardio protect -3.5, M18AAP inhibitor 7.1, ALR H2O2 inh 98.5*, PfG6PD inh -1.8 and PHOSPHO1 block 17.6.
Screening Cc1cc(N)n2nc(C)c(-c3ccccc3)c2n1 returned Cardio protect -4.2, M18AAP inhibitor -9.7, ALR H2O2 inh 28.4, PfG6PD inh -4.3 and PHOSPHO1 block 60.1*.
For O=C(COC(=O)C1CC2CCCC(C1)C2=O)NC1CCCCC1 (stereo not given) the results were Cardio protect -3.1, ALR H2O2 inh 4.1 and PfG6PD inh -6.8.
For O=C(COc1cccnc1[N+](=O)[O-])Nc1c(Cl)cccc1Cl the results were Cardio protect 9.2, ALR H2O2 inh -5.9 and PfG6PD inh 1.5.
For COc1ccc(NC(=O)Nc2nnc([C@H]3C[C@H](O)[C@@H](CO)O3)s2)cc1 the results were Cardio protect 2.8.
Screening O=C(CC12CC3CC(CC(C3)C1)C2)Nc1ccccc1N1CCOCC1 returned Cardio protect -5.1, M18AAP inhibitor -7.0, ALR H2O2 inh -4.1, PfG6PD inh 5.5 and PHOSPHO1 block 24.5.
For COc1ccc(NC(=O)c2ccccc2F)cc1Cl the results were Cardio protect -12.2, M18AAP inhibitor 2.3, ALR H2O2 inh -20.8, PfG6PD inh 25.6 and PHOSPHO1 block 0.5.
Screening CC(=O)Nc1ccc(N)cc1 returned Cardio protect 8.1, ALR H2O2 inh 89.4* and PfG6PD inh 10.3.
For CCS/C(N)=N/N=C/c1cc(C)ccc1O the results were Cardio protect -23.9, M18AAP inhibitor 31.5*, ALR H2O2 inh -3.7, PfG6PD inh -6.8 and PHOSPHO1 block 10.1.
For CCSc1nnc(NC(=O)CCC2CCCCC2)s1 the results were Cardio protect -4.3, ALR H2O2 inh -2.3 and PfG6PD inh -15.8.
For COc1cc(-c2nnc(COC(=O)c3cc(C)nc4ccc(C)cc34)o2)cc(OC)c1OC the results were Cardio protect 70.8*, M18AAP inhibitor -14.0, PfG6PD inh 21.7 and PHOSPHO1 block -1.2.
COc1ccc(/C=C/C(=O)NCC(=O)N/N=C/c2cc(Br)ccc2OC)cc1 was read as Cardio protect 4.4, M18AAP inhibitor -4.3, ALR H2O2 inh -12.2, PfG6PD inh -12.2 and PHOSPHO1 block 32.5.
Screening Cc1ccc(-c2n[nH]c(=S)n2/N=C/C=C\c2ccccc2[N+](=O)[O-])cc1 returned Cardio protect 0.6, M18AAP inhibitor 0.7, ALR H2O2 inh 21.4, PfG6PD inh 17.6 and PHOSPHO1 block 92.4*.
Screening Cc1cc(C(=O)N/N=C\c2cc(C(C)(C)C)ccc2O)n[nH]1 returned Cardio protect 61.5*, M18AAP inhibitor 9.3, ALR H2O2 inh 17.9, PfG6PD inh -20.5 and PHOSPHO1 block 17.6.
For COc1ccccc1C(=O)Nc1ccc(N2CCCCC2)cc1 the results were Cardio protect -25.0, M18AAP inhibitor 1.0, ALR H2O2 inh 83.2*, PfG6PD inh 29.1 and PHOSPHO1 block 17.0.
For COC(=O)C1C(=O)OC(C)(C)C1C(C)C(=O)c1ccc(C)cc1C (stereo not given) the results were Cardio protect -6.6, M18AAP inhibitor -8.0, ALR H2O2 inh -1.4, PfG6PD inh -16.3 and PHOSPHO1 block 60.0*.
`COc1ccc(C(=O)c2c[nH]cc2-c2ccccc2)cc1` gave Cardio protect 0.5, M18AAP inhibitor 3.1, ALR H2O2 inh -3.2, PfG6PD inh 2.6 and PHOSPHO1 block -2.7.
Screening O=C(CSc1nnc(-c2cccnc2)o1)c1cc2ccccc2oc1=O returned Cardio protect 51.1*, M18AAP inhibitor -13.8, ALR H2O2 inh -0.6, PfG6PD inh -5.0 and PHOSPHO1 block -3.3.
For CC(=O)Nc1cccc(N(C)C)c1 the results were Cardio protect -4.4, M18AAP inhibitor 12.1, ALR H2O2 inh 11.9, PfG6PD inh -1.4 and PHOSPHO1 block 13.4.
Screening O=C(c1ccnc(Cl)c1)N1CCCC(Nc2ccc(F)cc2)C1 (stereo not given) returned Cardio protect -2.0, M18AAP inhibitor 3.4, ALR H2O2 inh 29.2, PfG6PD inh 7.9 and PHOSPHO1 block 4.6.
For CC(C)(C)c1ccc(C(=O)CC(Sc2ccc(Cl)cc2)C(=O)O)cc1 (stereo not given) the results were Cardio protect -7.8, M18AAP inhibitor -30.6, ALR H2O2 inh 98.0*, PfG6PD inh 22.8 and PHOSPHO1 block 33.9.
Screening COc1cc(OC)cc(C(=O)NCCSc2c[nH]c3ccccc23)c1 returned Cardio protect -3.0, M18AAP inhibitor 7.4, ALR H2O2 inh 90.9*, PfG6PD inh 16.9 and PHOSPHO1 block 46.4.
Screening O=C(Nc1cccc2ccccc12)c1csc(COCCO)n1 returned Cardio protect 4.5.
Screening COc1ccccc1NC(=O)C(=O)NCC(c1ccco1)N1CCc2ccccc21 (stereo not given) returned Cardio protect -1.5, ALR H2O2 inh -1.9 and PfG6PD inh 9.4.
CCCCS/C(N)=N/N=C/c1cc(C)ccc1O was read as Cardio protect -23.7, M18AAP inhibitor 29.5*, ALR H2O2 inh 1.0, PfG6PD inh -14.6 and PHOSPHO1 block 3.4.
Screening Cc1cc(O)c2c(c1)C(=O)[C@@]13Oc4c5c(c(O)c6c(O)cc(C)cc46)C(=O)C[C@H](O)[C@H]5[C@@H]1[C@@H](O)CC(=O)C3=C2O returned Cardio protect -0.7 and PfG6PD inh 36.3.
